Assay results taken from PubChem BioAssay (NCATS).
A number with no mark means an inactive call. Unless noted, calls come from the whole dose curve; as a rule, active = well fitted curve in the direction sought with a large enough effect; inconclusive = small, poorly fitted or top-dose-only effect, or another doubt; inactive = no such curve, though single readings can be large; an effect the other way counts as inactive or inconclusive. Results filed as inconclusive are left out.

Test system: not listed separately
Assay: qHTS Assay for Identification of Small Molecule Agonists for Hypoxia Response Element Signaling Pathway (AID 914; active = well fitted activation curve with a large enough effect in the signal ratio, with a control signal flat, not every such curve was filed as active; the % refers to the signal ratio; note: % of control where 0% means no effect)
Settings: ME-180 (cervical carcinoma) HRE-bla reporter, beta-lactamase ratio, CoCl2, 17 h; active compounds read high
In short: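 In Opti-MEM containing 0.5% dialyzed FBS and 10 mM HEPES, ME-180 HRE-bla cells received a compound titration and EC50 CoCl2. They were incubated 17 hours, then CCF4-loaded 2.5 hours at room temperature before ratio reading.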

SMILES | activation
CC(C)CO/N=C1/C[C@@H](O)[C@@H](O)[C@@H]2[C@@H]3C(=O)N(C4CCCCC4)C(=O)[C@H]3CC[C@H]12 | -3.43%
Cc1cc2c(nc1C)CCCCN2C[C@H](O)CN1CCCc2nc(-c3ccc(Br)cc3)ccc21 | -0.373%
COC(=O)C/C=C\[C@@H](C)[C@@H]1C=C[C@H](OC(C)=O)[C@H](COC(C)=O)O1 | 1.52%
CC(C)[C@@H](OCc1ccccc1)[C@H](C)/C=N\OC[C@@H](O)[C@@H]1O[C@@H]2OC(C)(C)O[C@@H]2[C@H]1O | 7%

Test system: not listed separately
Assay: Confirmation and Secondary Assay for Modulators of Hemoglobin Beta Chain Splicing at IVS2 705 locus (AID 930);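 note: HeLa cells stably expressing the EGFP-705 splicing reporter; GFP fluorescence per well restored by corrected splicing of the IVS2-705 intron in EGFP; % of control where 0% means no effect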
Settings: HeLa EGFP-705 splicing reporter, GFP fluorescence, 48 h; series mostly up to 46.1 µM; activation: at the top concentration
In short: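 Per-well GFP, captured at 1 x 8 µm resolution with 488 nm excitation, served as the read-out for HeLa EGFP-705 cells incubated 2 days with test compound versus DMSO.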

SMILES | activation
CN1C2CC(OC(=O)C(CO)c3ccccc3)C[C@@H]1[C@H]1OC21 (stereo partly drawn) | -1.98%
CC(CCC(=O)O)C1CCC2C3CC[C@H]4CC(O)CC[C@@]4(C)C3CC[C@@]12C (stereo partly drawn) | 2.98%
COc1cc2c(cc1OC)C1C(=O)c3c(O)cc4c(c3OC1CO2)C=CC(C)(C)O4 (stereo not drawn) | -0.0883%
Nc1ncn(C2OC(CO)C(O)C2O)c(=O)n1 (stereo not drawn) | 0.194%

Molecular target: Alpha-galactosidase A (Homo sapiens) (UniProt P06280)
Sequence (P06280 whole entry, looked up): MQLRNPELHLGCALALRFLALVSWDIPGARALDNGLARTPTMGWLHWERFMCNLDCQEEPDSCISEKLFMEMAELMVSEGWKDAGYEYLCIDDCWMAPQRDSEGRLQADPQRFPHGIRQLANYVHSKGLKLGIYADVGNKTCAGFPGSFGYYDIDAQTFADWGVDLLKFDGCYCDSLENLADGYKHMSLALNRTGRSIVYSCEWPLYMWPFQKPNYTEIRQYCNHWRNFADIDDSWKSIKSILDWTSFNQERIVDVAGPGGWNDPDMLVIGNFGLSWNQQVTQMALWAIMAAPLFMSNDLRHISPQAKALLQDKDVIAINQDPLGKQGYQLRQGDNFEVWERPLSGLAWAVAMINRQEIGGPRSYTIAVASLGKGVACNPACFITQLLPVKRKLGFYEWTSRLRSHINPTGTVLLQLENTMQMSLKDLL
Assay: Counterscreen for Glucocerebrosidase Inhibitors: qHTS Assay for Human alpha-Galactosidase at pH 4.5 (AID 992); note: 0% is about no effect
Settings: purified enzyme, fluorogenic substrate; series mostly up to 76.9 µM; activity change, negative = inhibition: at the top concentration
In short: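 Quantitative HTS: compounds tested from 0.7 nM up to 77 uM against 2 nM enzyme with 80 uM 4-MU alpha-D-galactopyranoside. The 20 min room-temperature reaction is stopped with 1M NaOH/1M glycine, pH 10.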

SMILES | activity change, negative = inhibition
CCCCCCCCCN1C[C@H](O)[C@@H](O)[C@H](O)[C@H]1CO | 10%
COc1ccc(Cl)cc1Nc1nc(NCCO)nc(N2CCCC2)n1 | 1.33%
CC(C)(C)Oc1ccccc1Nc1nc(NCCO)nc(N2CCCC2)n1 | -3%
Cc1cc(N2CCOCC2)nc2ccc(NC(=O)C3CCCCC3)cc12 | -18%
CCc1nnc(NC(=O)c2ccc(NS(=O)(=O)c3ccccc3)cc2)s1 | 4.33%

Molecular target: alpha-glucosidase (Oryza sativa, rice) (UniProt Q653V4)
Assay: Counterscreen for Glucocerebrosidase Inhibitors: qHTS Assay for Rice alpha-Glucosidase at pH 5.0 (AID 997);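 note: 0% = full activity with enzyme and -100% = basal without enzyme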
Settings: rice alpha-glucosidase enzyme activity; series mostly up to 76.9 µM; activity change, negative = inhibition: at the top concentration
In short: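 Rice alpha-glucosidase (4 nM final) with 400 uM 4-methylumbelliferyl-alpha-D-glucopyranoside in citrate buffer pH 5.0, 20 min at room temperature, stopped at pH 10; fluorescence 365/440 nm, compounds 0.7 nM–77 uM, AC50 from Hill fits.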

SMILES | activity change, negative = inhibition
CCCCCCCCCN1C[C@H](O)[C@@H](O)[C@H](O)[C@H]1CO | -99.3%
COc1ccc(Cl)cc1Nc1nc(NCCO)nc(N2CCCC2)n1 | -9.33%
CC(C)(C)Oc1ccccc1Nc1nc(NCCO)nc(N2CCCC2)n1 | -2.5%
Cc1cc(N2CCOCC2)nc2ccc(NC(=O)C3CCCCC3)cc12 | 22.3%
CCc1nnc(NC(=O)c2ccc(NS(=O)(=O)c3ccccc3)cc2)s1 | -12%
